In PubChem BioAssay one finds z-score data, which are given here for 36 molecules.

A number with no mark means an inactive call. Calls of active or inactive are those of the source.

The test can be described thus: forskolin-driven CRE-LacZ activity in PC12 – cell-based, CRE-LacZ reporter, forskolin-stimulated, primary screen (AID 1146).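 Further: PC12 cells with 6xCRE LacZ reporter stimulated by forskolin 10 µM; beta-galactosidase reporter signal reflecting CREB driven transcription.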 Particulars: luminescence, 4.5 h, higher = more signal, called active from +8 up or from −8 down.
Take `CN(C)C(=O)[C@@]1(Cc2ccccc2)COC(c2ccc(OCCCO)cc2)=N1`: the z-score was -1.3.
Next, `CO[C@H]1O[C@H](CO)[C@@H](OC(=O)CCc2ccccc2)[C@H](OC(=O)c2cc3ccccc3[nH]2)[C@H]1OC(=O)c1cc2ccccc2[nH]1`: -1.2; `CN1C(=O)C2C=CC(C(O)c3cc(C(F)(F)F)cc(C(F)(F)F)c3)N(Nc3ccccc3)C2C1=O` (stereo unspecified): -0.0455; `COCCOC(=O)N1C(=O)[C@@]2(c3cc(C#CCCO)ccc31)[C@H](C(N)=O)[C@H]1C(=O)O[C@H](c3ccccc3)[C@H](c3ccccc3)N1[C@@H]2c1ccc(OCCO)cc1`: -0.087.
The value for `COCCOC(=O)N1C(=O)[C@@]2(c3cc(C#Cc4ccc(OC)cc4)ccc31)[C@H](C(=O)NC[C@H](O)c1ccccc1)[C@H]1C(=O)O[C@H](c3ccccc3)[C@H](c3ccccc3)N1[C@@H]2c1ccc(OCCO)cc1` was -0.544; that for `COCCOC(=O)N1C(=O)[C@@]2(c3cc(C#CCNC(N)=O)ccc31)[C@H](c1ccc(OCCO)cc1)N1[C@H](c3ccccc3)[C@H](c3ccccc3)OC(=O)[C@H]1[C@@H]2C(N)=O` was -0.304; that for `CC(=O)NCCCC[C@@H]1NC(=O)[C@H]2C[C@@H](C(=O)NCCCCCNC(=O)CS)[C@@H](c3cccc(OCCO)c3)N2C1=O` was 0.908.
Next, `O=C1O[C@H](c2ccccc2)[C@H](c2ccccc2)N2[C@H]1[C@@H](C(=O)N1CCCCCCC1)[C@]1(C(=O)Nc3ccc(C#CC4(O)CCCCCC4)cc31)[C@H]2c1ccccc1OCCO`: -0.0926; `COCCCNC(=O)[C@@]1(c2ccc([N+](=O)[O-])cc2)CC(=O)N(CC23CC4CC(CC(C4)C2)C3)[C@@H]1c1ccc(CO)cc1I`: 0.372.
With `COc1ccc(C#Cc2ccc3c(c2)[C@]2(C(=O)N3)[C@H](C(=O)N3CCCCCCC3)[C@H]3C(=O)O[C@H](c4ccccc4)[C@H](c4ccccc4)N3[C@@H]2c2ccc(O)cc2)cc1`, the z-score is -0.202.
The value for `C=C(/C(=C/C[C@H](OC(=O)c1ccncc1)c1cccc(OCCO)c1)c1cnc2ccccc2c1)C(C)C` was -0.386; that for `CCCCCCCCCCC(O)C1C=CC2C(=O)N(C)C(=O)C2N1Nc1cc(OC)c(OC)c(OC)c1` (stereo unspecified) was -0.212.
The value for `Nc1cc(Br)ccc1C(=O)O` was -0.929; that for `CN(C)C(=O)[C@]1(CCS(=O)(=O)c2ccccc2)N=C(c2ccc(OCCCO)cc2)O[C@@H]1c1ccccc1` was 1.1; that for `O=C1N(CCS(=O)(=O)c2ccccc2)Cc2ccccc2[C@@H]2OC(c3ccc(OCCCO)cc3)=N[C@]12CCS(=O)(=O)c1ccccc1` was -0.897.
The value for `COc1ccc([Si](C)(C)[C@H]2[C@H](CC(=O)N3Cc4ccccc4C[C@H]3CO)O[C@@]3(C(=O)N(Cc4ccc(N5C(=O)c6cccc7cccc5c67)cc4)c4ccccc43)[C@@H]2C)cc1` was -1.35; that for `COCC1=C2[C@@H](CCc3ccccc3)OB(O)C[C@@H]2[C@@H]2C(=O)N(C)C(=O)[C@@H]2C1` was 1.08; that for `CC(C)OC(=O)CC(=O)CC(O)c1ccc([N+](=O)[O-])cc1` (stereo unspecified) was 1.59.
Take `CC(C)C(=C=CC[C@@H](O)c1cccc(OCCO)c1)C[C@@H](O)c1ccccn1`: the z-score was -0.039.
The value for `C=CCC(OC(C)=O)[C@@H]1[C@@H](N(Cc2cccc3ccccc23)C(=O)c2cccc3ccccc23)c2cc(OCCCO)ccc2N1C(=O)c1ccc2ccccc2c1` (stereo partly specified) was 1.03; that for `CC(=O)N1CC(C(O)C2C=CC3C(=O)NC(=O)C3N2Nc2ccc(Cl)cc2Cl)c2ccccc21` (stereo unspecified) was -0.584; that for `COC(=O)[C@@]1(Cc2ccc(F)cc2)[C@H]2c3cc(C(=O)N(C)C)n(Cc4c(CO)[nH]cc(C)c4=O)c3C[C@H]2CN1C(=O)c1ccccc1` was 1.15.
Next, `CC(C)[C@H]1NC(=O)[C@@]23C(=O)N[C@@H](Cc4ccccc4)C2[C@H](C)[C@@]2(C)O[C@H]2C3/C=C/CCC/C=C/CNC(=O)[C@H](Cc2ccccc2)NC1=O` (stereo partly specified): -0.723; `CCOC(=O)C[C@H]1[C@H](OC(=O)c2ccccc2-c2ccccc2)[C@@H](NC(=O)c2ccccc2)c2cc(OCCCO)ccc2N1C(=O)c1ccccc1`: 0.908.
`COC(=O)[C@@]1(Cc2ccccc2CN=[N+]=[N-])N=C(c2ccc(OCCCO)cc2)O[C@H]1c1ccccc1`: the z-score was -0.923.
As to `C=C(COC)C(=O)CC[C@@H](OC(=O)c1cccnc1)c1ccccc1OCCO`, the z-score is 16.4 (active).
On to `CC1CC/C=C\[C@H]2OC34C=CCN(CCN5CCOCC5)C(=O)[C@H]3N(C(C)CO)C(=O)[C@@H]4C2C(=O)O1` (stereo partly specified), for which the z-score was -0.0178.
The value for `[N-]=[N+]=NCc1ccccc1[C@H]1OC(c2ccc(OCCCO)cc2)=N[C@@]1(CCS(=O)(=O)c1ccccc1)C(=O)NCc1ccccc1` was -0.0054; that for `COc1ccc([Si](C)(C)[C@H]2[C@H](CCO)O[C@@]3(C(=O)N(Cc4ccc(N5C(=O)c6ccccc6Oc6ccccc65)cc4)c4ccccc43)[C@@H]2C)cc1` was -0.986; that for `O=C(NCC(O)CO)[C@@]1(CCS(=O)(=O)c2ccccc2)COC(c2ccc(OCCCO)cc2)=N1` (stereo partly specified) was 0.0138.
The value for `C=CCC(OC(C)=O)[C@@H]1[C@@H](N(Cc2cccc3ccccc23)C(=O)Cc2ccc(F)cc2)c2cc(OCCCO)ccc2N1C(=O)c1ccc(-c2ccccc2)cc1` (stereo partly specified) was 0.429; that for `C=CCNC(=O)[C@@H]1[C@H]2C(=O)O[C@H](c3ccccc3)[C@H](c3ccccc3)N2[C@H](c2ccc(O)cc2)[C@@]12C(=O)N(C(=O)OCCOC)c1ccc(C#CCCO)cc12` was 0.243; that for `C=CCNC(=O)[C@@H]1[C@H]2C(=O)O[C@H](c3ccccc3)[C@H](c3ccccc3)N2[C@H](c2ccc(OCCO)cc2)[C@@]12C(=O)N(C(=O)OCCOC)c1ccc(C#CCCO)cc12` was 0.0859.
Consider `C=CCOC(=O)[C@H]1[C@@H]2C(=O)O[C@@H](c3ccccc3)[C@@H](c3ccccc3)N2[C@@H](c2ccc(OCCOC(=O)[C@H]3C[C@H]4C(=O)N[C@@H](CCCCNC(C)=O)C(=O)N4[C@H]3c3cccc(OCCO)c3)cc2)[C@]12C(=O)Nc1ccc(I)cc12`, for which the z-score is 0.133.
On to `COCCOC(=O)N1C(=O)[C@@]2(c3cc(C#CC4=CCCCC4)ccc31)[C@H](c1ccc(O)cc1)N1[C@H](c3ccccc3)[C@H](c3ccccc3)OC(=O)[C@H]1[C@@H]2C(=O)NC[C@H](O)c1ccccc1`, for which the z-score is -0.369.
As to `CN1C(=O)C2C=CC(C(O)c3ccc(I)cc3)N(Nc3ccccc3)C2C1=O` (stereo unspecified), the z-score was 1.34.
